Test results: PubChem BioAssay (NCI)
This is part of a sample that, as a whole, favours compounds with a hit. Of some 79,000 tested, about 15% had one in any assay. Unmarked numbers belong to inactive results. Calls of active or inactive are those of the source. Rule as the data show it: active = growth inhibition above about 70%; inactive = the rest.

Key:
[1] = NCI Yeast Anticancer Drug Screen. Data for the rad52 strain (AID 147);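 also: 0% = growth of vehicle-treated control cultures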; conditions: S. cerevisiae rad52 mutant growth inhibition, hits give high values
Summary of the method: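 The repair-mutant yeast strain was incubated with compounds, then growth was read and inhibition derived relative to vehicle.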

[2] = NCI Yeast Anticancer Drug Screen. Data for the wt1 strain (AID 149);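 also: 0% = growth of vehicle-treated wt1 cultures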; conditions: S. cerevisiae wt1 strain (SPY 50644) growth inhibition, hits give high values
Summary of the method: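 Growth inhibition read against vehicle controls after compound exposure of the wt1 yeast strain.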

[3] = NCI Yeast Anticancer Drug Screen. Data for the rad50EPP+ strain (AID 151);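 also: 0% = growth of vehicle-treated control cultures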; conditions: S. cerevisiae rad50 mutant strain, hits give high values
Summary of the method: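 Vehicle-normalised growth inhibition; rad50EPP+ yeast strain, altered in DNA damage repair, compound-treated.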

[4] = NCI Yeast Anticancer Drug Screen. Data for the mgt1 strain (AID 153); conditions: S. cerevisiae mgt1 mutant growth inhibition, hits give high values
Summary of the method: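 Vehicle-normalized growth inhibition is determined in mgt1 yeast, a strain selected for a defined alteration in DNA repair or cell cycle control.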

[5] = NCI Yeast Anticancer Drug Screen. Data for the rad50 strain (AID 155);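 also: 0% = growth of vehicle-only cultures of the same strain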; conditions: S. cerevisiae rad50 strain growth inhibition, hits give high values
Summary of the method: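 Readout: growth inhibition relative to vehicle-treated cultures. Compound exposure was carried out in a genetically defined yeast strain deficient in DNA damage repair.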

[6] = NCI Yeast Anticancer Drug Screen. Data for the mec2-1 strain (AID 157); conditions: S. cerevisiae mec2-1 strain, hits give high values
Summary of the method: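 Mutant yeast (mec2-1) grown with compound; growth inhibition relative to vehicle control reported.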

[7] = NCI Yeast Anticancer Drug Screen. Data for the rad14 strain (AID 159);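 also: 0% = growth of vehicle-treated control cultures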; conditions: S. cerevisiae rad14 strain growth inhibition, hits give high values
Summary of the method: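 Growth inhibition vs vehicle controls; genetically altered yeast strain (DNA damage repair defect) treated with test compounds.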

[8] = NCI Yeast Anticancer Drug Screen. Data for the sgs1 mgt1 strain (AID 161);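 also: 0% = growth of cultures given vehicle only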; conditions: S. cerevisiae sgs1 mgt1 strain, hits give high values
Summary of the method: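 Yeast cells carrying a defined DNA-repair defect were exposed to test compounds. Growth inhibition was measured relative to vehicle-treated controls.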

[9] = NCI Yeast Anticancer Drug Screen. Data for the CLN2oe strain (AID 163);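 also: 0% = growth of vehicle-only control cultures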; conditions: S. cerevisiae CLN2oe strain, hits give high values
Summary of the method: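 Compounds are applied to yeast harbouring a defined cell-cycle control change; reduced growth compared with vehicle-treated controls gives the value.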

[10] = NCI Yeast Anticancer Drug Screen. Data for the cln2 rad14 strain (AID 165);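 also: 0% = growth equal to vehicle treated cultures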; conditions: S. cerevisiae cln2 rad14 strain, hits give high values
Summary of the method: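 Readout is yeast growth inhibition versus vehicle-treated controls, using a strain with cln2 and rad14 alterations exposed to compound.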

[11] = NCI Yeast Anticancer Drug Screen. Data for the bub3 strain (AID 167); conditions: S. cerevisiae bub3 mutant strain, hits give high values
Summary of the method: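 Readout: yeast growth inhibition, expressed relative to vehicle-only wells. The test organism is a mutant strain from a panel with lesions in DNA repair or checkpoint genes.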

[12] = NCI Yeast Anticancer Drug Screen. Data for the wt2 strain (AID 169);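 also: 0% = growth of vehicle-treated yeast cultures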; conditions: S. cerevisiae wt2 strain growth inhibition, hits give high values
Summary of the method: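 Against vehicle-treated controls, the growth of yeast exposed to each compound was compared, and the inhibition was recorded.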

[13] = NCI Yeast Anticancer Drug Screen. Data for the mlh1 strain (AID 171);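 also: 0% = growth of vehicle-treated control cultures of the same strain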; conditions: S. cerevisiae mlh1 strain growth inhibition, hits give high values
Summary of the method: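 Measured: yeast growth. Reference: vehicle-treated controls. Organism: strain with a defined alteration affecting DNA damage repair or cell cycle control, treated with compound.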

[14] = NCI Yeast Anticancer Drug Screen. Data for the sgs1 strain (AID 173);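 also: 0% = growth of vehicle-only control cultures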; conditions: S. cerevisiae sgs1 mutant, hits give high values
Summary of the method: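 Each compound was added to cultures of the altered yeast strain. Growth was recorded, and inhibition was derived by comparison with vehicle controls.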

[15] = NCI Yeast Anticancer Drug Screen. Data for the mlh1 rad18 strain (AID 175); conditions: S. cerevisiae mlh1 rad18 strain growth inhibition, hits give high values
Summary of the method: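 Genetically defined yeast (DNA repair-deficient) exposed to compounds; growth inhibition determined relative to vehicle.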

[16] = NCI Yeast Anticancer Drug Screen. Data for the rad18 strain (AID 177); conditions: S. cerevisiae rad18 mutant growth inhibition, hits give high values
Summary of the method: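 Vehicle-treated cultures served as the baseline for scoring compound-induced growth inhibition in DNA-repair-mutant yeast.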

[17] = at 5.0 µM (retest, dose inferred, filed as 0.5)
[18] = at 50.0 µM (retest, dose inferred, filed as 5.0)

Work on `CC(=O)OCC(C)Cc1cc2c(cc1Br)OCO2` (stereo not drawn) yielded a growth inhibition ([1]; at 1.2 µM) of -6%, a growth inhibition ([1]; at 3.7 µM) of -11% and a growth inhibition ([1]; at 11.0 µM) of -8%. The growth inhibition ([1]; at 33.0 µM) was -3%, the growth inhibition ([1]; at 100.0 µM) was 19% and the growth inhibition ([2]; at 1.2 µM) was 1%. For the same compound, the growth inhibition ([2]; at 3.7 µM) was -5%, the growth inhibition ([2]; at 11.0 µM) was 6% and the growth inhibition ([2]; at 33.0 µM) was -2%. It also gave a growth inhibition ([2]; at 100.0 µM) of -13%, a growth inhibition ([3]; at 1.2 µM) of -9% and a growth inhibition ([3]; at 3.7 µM) of -6%. For the same compound, the growth inhibition ([3]; at 11.0 µM) was 16%, the growth inhibition ([3]; at 33.0 µM) was 18% and the growth inhibition ([3]; at 100.0 µM) was 33%. The growth inhibition ([4]; at 1.2 µM) was -3%, the growth inhibition ([4]; at 3.7 µM) was -9% and the growth inhibition ([4]; at 11.0 µM) was -8%. The growth inhibition ([4]; at 33.0 µM) was -9%, the growth inhibition ([4]; at 100.0 µM) was 16% and the growth inhibition ([5]; at 1.2 µM) was -16%. It also gave a growth inhibition ([5]; at 3.7 µM) of -19%, a growth inhibition [5, 17] of 2% and a growth inhibition ([5]; at 11.0 µM) of -23%. The growth inhibition ([5]; at 33.0 µM) was -13%, the growth inhibition [5, 18] was 19% and the growth inhibition ([5]; at 50.0 µM) was 31.6%. It also gave a growth inhibition ([5]; at 100.0 µM) of 38%, a growth inhibition ([6]; at 1.2 µM) of -3% and a growth inhibition ([6]; at 3.7 µM) of -4%. The growth inhibition [6, 17] was 0%, the growth inhibition ([6]; at 11.0 µM) was -6% and the growth inhibition ([6]; at 33.0 µM) was -11%. For the same compound, the growth inhibition [6, 18] was 37%, the growth inhibition ([6]; at 50.0 µM) was 3.8% and the growth inhibition ([6]; at 100.0 µM) was -10%. The growth inhibition ([7]; at 1.2 µM) was 4%, the growth inhibition ([7]; at 3.7 µM) was -3% and the growth inhibition ([7]; at 11.0 µM) was 9%. The growth inhibition ([7]; at 33.0 µM) was 12%, the growth inhibition ([7]; at 100.0 µM) was 56% and the growth inhibition [8, 17] was 1%. For the same compound, the growth inhibition [8, 18] was 72% (active), the growth inhibition ([8]; at 50.0 µM) was 91.3% (active) and the growth inhibition ([9]; at 1.2 µM) was -7%. For the same compound, the growth inhibition ([9]; at 3.7 µM) was -9%, the growth inhibition ([9]; at 11.0 µM) was -16% and the growth inhibition ([9]; at 33.0 µM) was -16%. The growth inhibition ([9]; at 100.0 µM) was -15%, the growth inhibition [10, 17] was -1% and the growth inhibition [10, 18] was 12%. The growth inhibition ([10]; at 50.0 µM) was 4.65%, the growth inhibition ([11]; at 1.2 µM) was -2% and the growth inhibition ([11]; at 3.7 µM) was 3%. The growth inhibition [11, 17] was 7%, the growth inhibition ([11]; at 11.0 µM) was 2% and the growth inhibition ([11]; at 33.0 µM) was 2%. For the same compound, the growth inhibition [11, 18] was 43%, the growth inhibition ([11]; at 50.0 µM) was 19.8% and the growth inhibition ([11]; at 100.0 µM) was 21%. It also gave a growth inhibition ([12]; at 1.2 µM) of -1%, a growth inhibition ([12]; at 3.7 µM) of 0% and a growth inhibition ([12]; at 11.0 µM) of 7%. The growth inhibition ([12]; at 33.0 µM) was 20%, the growth inhibition ([12]; at 100.0 µM) was 89% (active) and the growth inhibition ([13]; at 1.2 µM) was -21%. The growth inhibition ([13]; at 3.7 µM) was -8%, the growth inhibition ([13]; at 11.0 µM) was -10% and the growth inhibition ([13]; at 33.0 µM) was -11%. The growth inhibition ([13]; at 100.0 µM) was 62%, the growth inhibition ([14]; at 1.2 µM) was -66% and the growth inhibition ([14]; at 3.7 µM) was -14%. The growth inhibition ([14]; at 11.0 µM) was 3%, the growth inhibition ([14]; at 33.0 µM) was 15% and the growth inhibition ([14]; at 100.0 µM) was 78% (active). For the same compound, the growth inhibition [15, 17] was 1%, the growth inhibition [15, 18] was 70% (active) and the growth inhibition ([15]; at 50.0 µM) was 78.8% (active). For the same compound, the growth inhibition ([16]; at 1.2 µM) was -9%, the growth inhibition ([16]; at 3.7 µM) was -8% and the growth inhibition ([16]; at 11.0 µM) was -10%. For the same compound, the growth inhibition ([16]; at 33.0 µM) was -10% and the growth inhibition ([16]; at 100.0 µM) was 13%.
